# Assay results: the supplement of paper PMC9262897, “Low-cost anti-mycobacterial drug discovery using engineered E. coli” (Nature Communications, 2022)
# Counter-ions that a name gives are not always drawn. ± gives the standard deviation of the averaged measurements.
# Experiments:
# Test in all cases: growth (OD600 after 10 h); higher = more growth (less inhibition)
# [1] = tested on: E. coli TESEC Alr+ wild-type control; settings: compound 0.1 mM; raw OD600 reference: median of DMSO wells 0.241, cell-free background 0.041
# Protocol: (§1)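 TESEC Mtb Alr E. coli, or the Alr+ wild-type control, in 384-well plates with Prestwick library compounds at 0.1 mM and 1% DMSO, across arabinose induction levels of 1E3 to 1E7 nM. Growth is read as OD600 after 10 h at 37 °C in triplicate biological replicates.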
# E. coli TESEC Mtb Alr [2] = settings: compound 0.1 mM
# Protocol: as §1
# E. coli TESEC Mtb Asd = settings: compound 0.1 mM
# Protocol: (§2)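 TESEC E. coli strains in which the native enzyme is deleted and replaced by arabinose-inducible Mtb Asd, DapB, CysH or TrpD, each grown in its selective medium. Strains were screened against the Prestwick library at 0.1 mM and 1% DMSO in 384-well format at low and high arabinose induction. Growth is read as OD600 after 10 h in triplicate.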
# E. coli TESEC Mtb DapB = settings: compound 0.1 mM
# Protocol: as §2
# E. coli TESEC Mtb Alr [3] = settings: compound 0.1 mM; remark: listed apart in the source
# Protocol: (§3)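 TESEC Mtb Alr E. coli (ΔaraC ΔtolC ΔentC Δalr ΔdadX, arabinose-inducible Mtb Alr) or the Alr+ wild-type control strain, grown in defined M9-fructose medium without D-alanine in 96-well plates with Prestwick library compounds at 0.1 mM and 1% DMSO. Low Alr induction is 0.1 µM arabinose and high induction is 10 mM arabinose.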
# [4] = tested on: E. coli TESEC Alr+ wild-type control; settings: compound 0.1 mM; raw OD600 reference: median of DMSO wells 0.49, cell-free background 0.052
# Protocol: as §3
# [5] = arabinose 1000 nM, raw OD600 reference: median of DMSO wells 0.294, cell-free background 0.041
# [6] = arabinose 10000 nM, raw OD600 reference: median of DMSO wells 0.264, cell-free background 0.041
# [7] = arabinose 100000 nM, raw OD600 reference: median of DMSO wells 0.201, cell-free background 0.041
# [8] = arabinose 1000000 nM, raw OD600 reference: median of DMSO wells 0.193, cell-free background 0.041
# [9] = arabinose 10000000 nM, raw OD600 reference: median of DMSO wells 0.146, cell-free background 0.041
# [10] = arabinose induction (level): High, raw OD600 reference: median of DMSO wells 0.331, cell-free background 0.041
# [11] = arabinose induction (level): Low, raw OD600 reference: median of DMSO wells 0.417, cell-free background 0.041
# [12] = arabinose induction (level): High, raw OD600 reference: median of DMSO wells […], cell-free background 0.041
# [13] = arabinose induction (level): Low, raw OD600 reference: median of DMSO wells 0.227, cell-free background 0.041
# [14] = arabinose 100 nM, raw OD600 reference: median of DMSO wells 0.413, cell-free background 0.052
# [15] = arabinose 10000000 nM, raw OD600 reference: median of DMSO wells […], cell-free background 0.052
SMILES,growth [1],growth (E. coli TESEC Mtb Alr [2]; [5]),growth (E. coli TESEC Mtb Alr [2]; [6]),growth (E. coli TESEC Mtb Alr [2]; [7]),growth (E. coli TESEC Mtb Alr [2]; [8]),growth (E. coli TESEC Mtb Alr [2]; [9]),growth (E. coli TESEC Mtb Asd; [10]),growth (E. coli TESEC Mtb Asd; [11]),growth (E. coli TESEC Mtb DapB; [12]),growth (E. coli TESEC Mtb DapB; [13]),growth (E. coli TESEC Mtb Alr [3]; [14]),growth (E. coli TESEC Mtb Alr [3]; [15]),growth [4]
CNC(C)(C)Cc1ccccc1 [Mephentermine hemisulfate],0.247 ± 0.0094,0.303 ± 0.018,0.274 ± 0.0032,0.224 ± 0.012,0.193 ± 0.0098,0.138 ± 0.0038,0.273 ± 0.036,0.433 ± 0.033,0.208 ± 0.012,0.221 ± 0.0061,0.402 ± 0.0066,0.381 ± 0.03,
CC(C)(C)NCC(O)c1cc(Cl)c(N)c(Cl)c1 (stereo not given) [Clenbuterol hydrochloride],0.226 ± 0.0046,0.292 ± 0.0084,0.246 ± 0.005,0.252 ± 0.011,0.215 ± 0.005,0.157 ± 0.0026,0.35 ± 0.0059,0.231 ± 0.031,,,0.398 ± 0.011,0.355 ± 0.024,
NC(=O)CN1CCCC1=O [Piracetam],0.245 ± 0.0091,0.299 ± 0.0073,0.27 ± 0.0054,0.224 ± 0.034,0.184 ± 0.0072,0.15 ± 0.0043,0.302 ± 0.06,0.325 ± 0.092,,,0.415 ± 0.011,0.346 ± 0.018,0.491 ± 0.12
CC1C=CC=CCCC=CC=CC=CC=CC(OC2OC(C)C(O)C(N)C2O)CC2OC(O)(CC(O)C(O)CCC(O)CC(O)CC(O)CC(=O)OC(C)C(C)C1O)CC(O)C2C(=O)O (stereo not given) [Nystatine],0.297 ± 0.0097,0.307 ± 0.025,0.2338 ± 0.0013,0.345 ± 0.014,0.1538 ± 0.0011,0.188 ± 0.0066,0.23 ± 0.021,0.256 ± 0.023,,,0.431 ± 0.0073,0.345 ± 0.016,
CC(C)[N+](C)(CCC(C(N)=O)(c1ccccc1)c1ccccc1)C(C)C [Isopropamide iodide],0.211 ± 0.003,0.285 ± 0.0086,0.248 ± 0.0032,0.199 ± 0.015,0.147 ± 0.0039,0.142 ± 0.0052,0.268 ± 0.036,0.41 ± 0.036,,,0.399 ± 0.025,0.331 ± 0.013,
CCC1=C[C@H]2CN3CCc4c([nH]c5ccccc45)[C@](C(=O)OC)(C2)[C@H]13 [Catharanthine],0.203 ± 0.0049,0.262 ± 0.012,0.259 ± 0.006,0.169 ± 0.013,0.101 ± 0.0015,0.144 ± 0.0052,0.2 ± 0.032,0.437 ± 0.016,,,0.4199 ± 0.0038,0.3 ± 0.017,
Fc1ccc(C(OCCN2CCN(CCCc3ccccc3)CC2)c2ccc(F)cc2)cc1,0.0433 ± 0.0027,0.04027 ± 0.00025,0.0453 ± 0.00061,0.0419 ± 0.0013,0.045 ± 0.00035,0.0435 ± 0.00049,0.0464 ± 0.00055,0.04613 ± 0.00046,,,0.235 ± 0.15,0.0503 ± 0.0006,0.04777 ± 0.00025
CC(=O)OCC(=O)[C@H]1CC[C@H]2[C@@H]3CC[C@H]4C[C@H](O)CC[C@]4(C)[C@H]3C(=O)C[C@]12C [Alfadolone acetate],0.15 ± 0.0034,0.196 ± 0.003,0.222 ± 0.0029,0.194 ± 0.0054,0.153 ± 0.0021,0.109 ± 0.0024,0.289 ± 0.075,0.19 ± 0.0093,0.137 ± 0.0076,0.157 ± 0.03,0.395 ± 0.007,0.257 ± 0.0074,
CCNCC(O)c1cccc(O)c1 (stereo not given) [Etilefrine hydrochloride],0.247 ± 0.0026,0.3085 ± 0.0027,0.261 ± 0.012,0.188 ± 0.018,0.193 ± 0.0032,0.134 ± 0.0026,0.211 ± 0.025,0.367 ± 0.035,,,0.409 ± 0.015,0.345 ± 0.023,0.446 ± 0.011
CC(CCc1ccccc1)NC(C)C(O)c1ccc(O)cc1 (stereo not given) [Nylidrin],0.215 ± 0.0087,0.297 ± 0.018,0.285 ± 0.013,0.167 ± 0.0039,0.16 ± 0.0093,0.144 ± 0.002,0.351 ± 0.062,0.495 ± 0.048,,,0.404 ± 0.014,0.316 ± 0.013,
COc1cc([C@@H]2c3cc4c(cc3[C@H](O)[C@H]3COC(=O)[C@H]23)OCO4)cc(OC)c1OC [Podophyllotoxin],0.222 ± 0.0075,0.298 ± 0.016,0.271 ± 0.0092,0.168 ± 0.012,0.163 ± 0.0082,0.1495 ± 0.0008,0.443 ± 0.027,0.46 ± 0.053,,,0.403 ± 0.015,0.298 ± 0.0059,0.545 ± 0.085
CCCN1C[C@H](CSC)C[C@@H]2c3cccc4[nH]cc(c34)C[C@H]21 [Pergolide mesylate],0.2 ± 0.0044,0.254 ± 0.014,0.252 ± 0.0036,0.185 ± 0.0061,0.161 ± 0.0045,0.156 ± 0.0071,0.314 ± 0.05,0.425 ± 0.015,,,0.426 ± 0.018,0.345 ± 0.019,
CCn1cc(C(=O)O)c(=O)c2cc3c(cc21)OCO3 [Oxolinic acid],0.0726 ± 0.0019,0.05577 ± 0.00049,0.0509 ± 0.00026,0.0646 ± 0.0014,0.0934 ± 0.0036,0.123 ± 0.0027,0.156 ± 0.011,0.149 ± 0.011,,,0.0698 ± 0.0013,0.0582 ± 0.0011,
CN1CCN(C(=O)OC2c3nccnc3C(=O)N2c2ccc(Cl)cn2)CC1 (stereo not given) [Zopiclone],0.222 ± 0.0047,0.284 ± 0.0071,0.246 ± 0.0053,0.183 ± 0.011,0.18 ± 0.0087,0.138 ± 0.0054,0.291 ± 0.062,0.358 ± 0.056,0.194 ± 0.0097,0.224 ± 0.04,0.417 ± 0.009,0.357 ± 0.01,
